Results: ChEMBL document CHEMBL4513216, “Probing the Open Global Health Chemical Diversity Library for Multistage-Active Starting Points for Next-Generation Antimalarials” (ACS Infect Dis, 2020)
The whole screen tested about 68,000 compounds, of which about 2,700 (4%) showed an effect of 50% or more. This is one part of a sample in which strong results are shown more often than they occur.

test system: Plasmodium berghei; experiment: Screen against P. berghei liver stage (PbLuc), transformed with Luciferase, at 2uM; assay type: functional, HepG2; details: tested at 2 uM

Row | SMILES | INHIBITION
1 | O=C(c1cc(C2CC2)[nH]n1)N1CCN(Cc2ccsc2)CC1 | 44.43%
2 | Nc1nnc(C2CC(=O)N(c3ccccc3)C2)s1 (centres undefined) | 74.36%
3 | Cc1ccc(C(=O)N2CCC3(CCN3c3ncccn3)C2)cn1 (centres undefined) | -55.08%
4 | Cn1cc(CN2CCCC(CCc3ccccc3C(F)(F)F)C2)cn1 (centres undefined) | 24.55%
5 | COc1cccc(C(=O)N2CCN(CC(O)c3ccccc3)CC2)c1 (centres undefined) | 55.25%
6 | CCOc1ccc(CN(C)C(=O)NC(C)c2nncn2C)cc1 (centres undefined) | -27.75%
7 | CCN(CC)S(=O)(=O)N1C[C@H]2CC[C@@H](C1)N(Cc1cscn1)C2=O | 31.51%
8 | COC1CCN(C(=O)c2csc(-c3ccccc3F)n2)CC1 | 10.91%
9 | NCC1(c2cccc(C(F)(F)F)c2)CC1 | 74.11%
10 | CC(C)(CN)NS(=O)(=O)c1cccc(F)c1F | -6.69%
11 | O=C(O)c1cnc2c(cnn2C2CCCC2)c1 | -9.71%
12 | CC(C)C(=O)NC1COC2(CCN(C(=O)c3ccc[nH]3)CC2)C1 (centres undefined) | 25.46%
13 | CC(C)N(CCO)C(=O)C1CCC(=O)N(CCc2ccc(Cl)cc2)C1 (centres undefined) | 17.2%
14 | COc1ncc(NCc2ccc(F)cc2)cc1C(N)=O | 17.18%
15 | CN(CCc1nccs1)C(=O)CC1(O)CCCCC1 | 25.78%
16 | CCSC(C)C(=O)N1CCC(c2nn(C)c(=O)n2-c2ccccc2)CC1 (centres undefined) | -45.11%
17 | Cc1ccc(C(=O)N(Cc2ccc(F)cc2F)C2CC2)c(=O)[nH]1 | 20.76%
18 | Cc1cccc(N2CC3(CCN(c4nncs4)C3)CC2=O)c1 (centres undefined) | 5.77%
19 | O=C(C1CC(=O)N(c2ccccc2)C1)N1CCC2(CC1)OCCO2 (centres undefined) | 28.17%
20 | Cc1cc(CN(C)C(=O)NCc2ccco2)no1 | 66.88%
21 | O=C(c1ccc(=O)[nH]n1)N1CCc2ccccc21 | 54.52%
22 | COc1ccccc1N1CCN(CC[C@H](O)c2ccccc2)CC1=O | -23.57%
23 | CCCn1nc(C(=O)N2CCCC2c2noc(C)n2)ccc1=O (centres undefined) | -17.18%
24 | COC(=O)CC1CSCCN1C(=O)CCc1c(C)nn(C)c1C (centres undefined) | 26.7%
25 | c1cnc(NCc2cncc3c2CCN(CC2CC2)C3)nc1 | 30.99%
26 | Cc1cn(CC(=O)NC2CCN(C(=O)C3CC3)CC2)c2ccccc12 | 41.44%
27 | Cn1cc(CN2CCc3c(COCC4CC4)cncc3C2)cn1 | -11.66%
28 | CC(Sc1nnnn1C1CCOCC1)C(=O)NC1CCCCC1 (centres undefined) | -33.07%
29 | O=C1NCCN1C1CCN(Cc2nc(-c3ccc(F)cc3)no2)CC1 | 21.39%
